LmPK inh: LmPK (Leishmania mexicana) enzyme inhibition; Q27686; purified LmPK, Kinase-Glo ATP luminescence, 1 h; Potency, µM (highest dose often 57.5 µM), for the others: at the top dose activity change, negative = inhibition, hits mostly inhibitors; 290,000 tested, 0.37% active; further: potency means the concentration at half of the fitted maximal effect; on the % scale 0 is the no-effect control and ±100 the full control effect
Target sequence (Q27686 whole entry, looked up): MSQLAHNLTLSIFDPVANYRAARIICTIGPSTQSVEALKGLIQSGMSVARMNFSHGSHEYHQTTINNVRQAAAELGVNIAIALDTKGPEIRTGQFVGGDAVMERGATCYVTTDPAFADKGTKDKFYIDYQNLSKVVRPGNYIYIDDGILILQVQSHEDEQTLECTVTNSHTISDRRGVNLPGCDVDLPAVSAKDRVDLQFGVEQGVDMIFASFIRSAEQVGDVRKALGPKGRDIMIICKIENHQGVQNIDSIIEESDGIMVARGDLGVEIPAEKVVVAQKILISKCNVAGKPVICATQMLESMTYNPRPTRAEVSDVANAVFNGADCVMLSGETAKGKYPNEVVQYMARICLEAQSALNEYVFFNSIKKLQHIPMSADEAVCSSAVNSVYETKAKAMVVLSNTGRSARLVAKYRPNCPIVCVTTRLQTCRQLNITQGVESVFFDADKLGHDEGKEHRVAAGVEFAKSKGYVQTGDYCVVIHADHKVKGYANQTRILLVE
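0.1 nM LmPK, 0.5 mM PEP, 0.1 mM ADP; 50 mM imidazole pH 7.2, 7 mM MgCl2, 50 mM KCl; 1 h RT. Kinase-Glo luminescence readout, normalized to no-enzyme (full inhibition) and uninhibited wells.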
Pf growth 48h: P. falciparum growth inhibition at 48 hours (one generation). P. falciparum luciferase growth in erythrocytes, 48 h. Potency, µM (highest dose often 28.7 µM), for inactives: at the top dose activity change, negative = inhibition, actives largely listed as inhibitors. 310,000 tested, 5.9% active. AID 504832; further: potency means the concentration at half of the fitted maximal effect; on the % scale 0 is the no-effect control and ±100 the full control effect
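Parasite viability was followed by luminescence of a genomically integrated firefly luciferase. Cultures held 0.1% parasitemia at 2% hematocrit (final), incubated under 5% CO2 at 37 C.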
Shiga toxin inh: blocks Shiga toxin action in Vero cells | Vero cells, Shiga toxin protein synthesis inhibition reporter | inhibition, % at 38.7 µM | 290,000 tested, 9.2% active; in the data active means inhibition mostly above about 28%, no sharp cut-off; inactive means mostly below about 43%; further: 0% is about no effect
Cycloheximide cs: affects cycloheximide protein synthesis inhibition readout, counter-screen; cell reporter, cycloheximide protein synthesis inhibition counterscreen; max response, %; 300,000 tested, 12% active; in the data active means max response mostly above about 13%, no sharp cut-off; inactive means mostly below about 14%; further: read at 38.3 µM for the half of the compounds with a filed dose; 0% is about no effect
Pf growth 96h: P. falciparum growth inhibition at 96 hour, primary screen for plastid delayed-death inhibitors | Potency, µM (series often up to 28.7 µM), for the others: at the top dose activity change, negative = inhibition, hits mostly inhibitors | AID 504834 | 320,000 tested, 6.9% active | P. falciparum luciferase reporter growth, 96 h; further: potency means the concentration at half of the fitted maximal effect; on the % scale 0 is the no-effect control and ±100 the full control effect
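P. falciparum expressing integrated firefly luciferase grown in erythrocytes (2% hematocrit, 0.05% parasitemia final) with compounds for 96 hours at 37 C, 5% CO2. Growth inhibition read as loss of luminescence after adding luciferase detection reagent.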
* = called active by the depositor; [ ] = remark or other dose. Most compounds without a hit are left out; they make up all but 22% or so of the library. Unless noted, the call rests on the fitted dose curve; in most records, active means well fitted inhibition curve with a large enough effect; inconclusive means small, poorly fitted or top-dose-only effect, or another doubt; inactive means no such curve, though single readings can be large or run the other way.

For Cc1ccc(-c2nsc(SCC(=O)NCC3CCCO3)n2)cc1 (stereo not drawn) the results were LmPK inh 0%[11.5 µM], Pf growth 48h 18%, Shiga toxin inh 56*, Cycloheximide cs 19 and Pf growth 96h 63%.
`COC(=O)c1c(NC(=O)c2nc3nc(C)cc(C(F)F)n3n2)sc2c1CCC2` gave LmPK inh 7%, Pf growth 48h inconclusive, Shiga toxin inh -5, Cycloheximide cs -2 and Pf growth 96h 5.2µM*.
`CCn1ncc(/C=N\NC(=O)Cc2ccc([N+](=O)[O-])cc2)c1C` gave LmPK inh -1%, Pf growth 48h -2%, Shiga toxin inh 2, Cycloheximide cs -2 and Pf growth 96h 9%.
Screening Cc1ccc2c(c1)c1c(n2CC(O)CNC2CCCCC2)CCCC1 (stereo not drawn) returned LmPK inh 11%, Pf growth 48h 2.9µM*, Shiga toxin inh -24, Cycloheximide cs -12 and Pf growth 96h 26%.
`CSc1ccccc1OCc1cc(C(=O)N(C)Cc2nonc2C)no1` gave LmPK inh 2%, Pf growth 48h -12%, Shiga toxin inh 189*, Cycloheximide cs 59* and Pf growth 96h 1%.
Screening Cc1ccc2c(c1)N(C(=O)CCC(=O)N1CCC(C(N)=O)CC1)CC(C)O2 (stereo not drawn) returned LmPK inh 0%, Pf growth 48h -5%, Shiga toxin inh 8, Cycloheximide cs -2 and Pf growth 96h 13µM*.
For Cc1cccc(/C=N/NC(=O)c2cc(Br)ccc2O)n1 the results were LmPK inh 3%, Pf growth 48h 30%, Shiga toxin inh 48*, Cycloheximide cs 32* and Pf growth 96h 12µM*.
Cc1cc(NC(=O)CSc2nnc(-c3ccncc3)n2C)n(-c2ccccc2)n1 was read as LmPK inh 0%, Pf growth 48h 2%, Shiga toxin inh -16, Cycloheximide cs -3 and Pf growth 96h 12%.
Screening Cc1ccc(C(=O)Nc2ccc3c(c2)C(=O)N(C)C3=O)c(C)c1 returned LmPK inh -7%, Pf growth 48h 12%, Shiga toxin inh 21, Cycloheximide cs 17 and Pf growth 96h 25%.
`Cc1nc2ccccc2c(=O)n1NC(=O)/C=C/c1ccccc1` gave LmPK inh -4%, Pf growth 48h 42%, Shiga toxin inh -8, Cycloheximide cs -2 and Pf growth 96h -9%.
For Cn1nc(C(=O)OCC(=O)Nc2sccc2C(N)=O)c2ccccc2c1=O the results were LmPK inh 5%, Pf growth 48h 27%, Shiga toxin inh -13, Cycloheximide cs -2 and Pf growth 96h 21%.
Cc1ccc(NC(C)C(=O)N/N=C/c2ccc([N+](=O)[O-])s2)cc1 (stereo not drawn) was read as LmPK inh -6%, Pf growth 48h inconclusive, Shiga toxin inh -9, Cycloheximide cs -1 and Pf growth 96h 15µM*.
Screening Cc1ccc(NC(=O)CCN2C(=O)NC3(CCCC3)C2=O)cc1S(=O)(=O)N1CCOCC1 returned Pf growth 48h 10% and Pf growth 96h 14%.
For COc1ccc(NC(=O)CN(c2ccccc2F)S(=O)(=O)c2ccc(C)cc2)cc1 the results were LmPK inh -2%, Pf growth 48h -6%, Shiga toxin inh 4, Cycloheximide cs -1 and Pf growth 96h 0%.
For CC1CCN(C(=O)CSc2nnc(-c3ccco3)o2)CC1 the results were LmPK inh 0%, Shiga toxin inh -2, Cycloheximide cs -3 and Pf growth 96h -1%.
`Clc1ccc(-c2nc3ncccn3c2Nc2ccc3c(c2)OCO3)cc1` gave LmPK inh 4%, Pf growth 48h 4.1µM*, Shiga toxin inh -3, Cycloheximide cs 29 and Pf growth 96h 4.1µM*.
COc1ccc(-c2[nH]ncc2CNCCn2cccn2)c(F)c1 was read as LmPK inh 0%, Pf growth 48h 47%, Shiga toxin inh 32, Cycloheximide cs -2 and Pf growth 96h 13µM*.
For O=C(Nc1cccc([N+](=O)[O-])c1)c1[nH]ncc1Cl the results were LmPK inh -17%, Pf growth 48h 315%, Shiga toxin inh 97*, Cycloheximide cs 62* and Pf growth 96h 362%.
For Cc1[nH]c(=O)[nH]c(=O)c1CSCC(=O)OCC(=O)Nc1ccccn1 the results were LmPK inh 1%, Pf growth 48h 25%, Shiga toxin inh -7, Cycloheximide cs -2 and Pf growth 96h 0%.
`COc1ccc(C(=O)Nc2ccc3cn[nH]c3c2)c(OC)c1` gave LmPK inh -1%, Pf growth 48h 251%, Shiga toxin inh 123*, Cycloheximide cs 63* and Pf growth 96h 275%.
`CSc1cccc(NC(=S)N2CCCN(Cc3cccc(Cl)c3)C2)c1` gave LmPK inh 0%, Pf growth 48h 10µM*, Shiga toxin inh -6, Cycloheximide cs -8 and Pf growth 96h 40%.
`CCCn1c(=S)[nH]c2sc3c(c2c1=O)CCCC3` gave LmPK inh 0%, Pf growth 48h 17%, Shiga toxin inh 15, Cycloheximide cs -6 and Pf growth 96h -1%.
For O=C(O)c1ccc(N2C(=O)c3cccnc3C2=O)cc1 the results were LmPK inh 1%, Pf growth 48h -5%, Shiga toxin inh 30, Cycloheximide cs 19* and Pf growth 96h 151%.
COCC(C)n1c(C)cc(C(=O)CSc2nc(C)c(C)c(C)n2)c1C (stereo not drawn) was read as LmPK inh 2%, Pf growth 48h inconclusive, Shiga toxin inh -4, Cycloheximide cs -1 and Pf growth 96h inconclusive.
Screening Cn1c(Oc2ccc(Cl)cc2)c(C=O)c2ccccc21 returned LmPK inh 0%, Pf growth 48h inconclusive, Shiga toxin inh -30, Cycloheximide cs -2 and Pf growth 96h 9.3µM*.
For COC(=O)c1cc(=O)n(CCc2ccccc2)c(=Nc2ccc(F)cc2)s1 the results were LmPK inh 2%, Pf growth 48h inconclusive, Shiga toxin inh 7, Cycloheximide cs 1 and Pf growth 96h 4.1µM*.
COc1ccc(-c2[nH]ncc2CNCCCSC)cc1F was read as LmPK inh 2%, Pf growth 48h -3%, Shiga toxin inh -10, Cycloheximide cs 1 and Pf growth 96h 5.2µM*.
For CCCCNC(=O)CCCN1C(=O)c2cccnc2Sc2ccccc21 the results were LmPK inh -1%, Pf growth 48h -2%, Shiga toxin inh -3, Cycloheximide cs 0 and Pf growth 96h inconclusive.
For CN(Cc1nc2ccccc2c(=O)[nH]1)C(=O)c1cccc(S(=O)(=O)N2CCCC2)c1 the results were Pf growth 48h 21% and Pf growth 96h -4%.
Screening COc1ccc(S(=O)(=O)Nc2ccc(C)cc2)cc1N(C)S(=O)(=O)c1ccc(Cl)cc1 returned LmPK inh 1%, Pf growth 48h 2.9µM*, Shiga toxin inh 1, Cycloheximide cs 6 and Pf growth 96h -12%.
`Cc1ccc(OCC(=O)NCCNC(=O)c2cnccn2)cc1C` gave LmPK inh 1%, Pf growth 48h 2%, Shiga toxin inh 15, Cycloheximide cs -1 and Pf growth 96h inconclusive.
Screening O=C(Nc1ccccc1C(=O)N1CCCCC1)c1cc(F)c(F)cc1Cl returned LmPK inh 0%, Pf growth 48h -12%, Shiga toxin inh -13, Cycloheximide cs -1 and Pf growth 96h 101%.
O=C(CSc1nc2ccccc2n1S(=O)(=O)c1cccc([N+](=O)[O-])c1)NCc1cccs1 was read as LmPK inh 1%, Pf growth 48h 30%, Shiga toxin inh 18, Cycloheximide cs 27* and Pf growth 96h -13%.
Screening COc1cc(OC)c2ccc(=O)oc2c1C(CC(=O)N1CCCCC1)c1ccc2c(c1)OCO2 (stereo not drawn) returned Shiga toxin inh -4 and Cycloheximide cs 11.

Screens: PubChem BioAssay, National Center for Advancing Translational Sciences (NCATS)
